# PubChem BioAssay (NCI)
# This is part of a sample that, as a whole, favours compounds with a hit. Of some 79,000 tested, about 15% had one in any assay. Values without a mark were called inactive. Activity calls are given as the source filed them. No stated cut-off is given here; in the data, active means growth inhibition above about 70%; inactive means the rest.
# What was measured:
# [1] = NCI Yeast Anticancer Drug Screen. Data for the rad52 strain (AID 147);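 further: 0% = growth of vehicle-treated control cultures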; details: S. cerevisiae rad52 mutant growth inhibition, hits give high values
# Outline: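 Read-out: growth inhibition versus vehicle-treated controls. Cells were a DNA repair-deficient yeast strain treated with compounds.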
# [2] = NCI Yeast Anticancer Drug Screen. Data for the wt1 strain (AID 149);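 further: 0% = growth of vehicle-treated wt1 cultures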; details: S. cerevisiae wt1 strain (SPY 50644) growth inhibition, hits give high values
# Outline: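 Measured: growth of wt1 yeast under compound versus vehicle treatment, reported as inhibition.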
# [3] = NCI Yeast Anticancer Drug Screen. Data for the rad50EPP+ strain (AID 151);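 further: 0% = growth of vehicle-treated control cultures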; details: S. cerevisiae rad50 mutant strain, hits give high values
# Outline: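 Growth inhibition read against vehicle controls in rad50EPP+ yeast, a strain altered in DNA damage repair, after compound exposure.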
# [4] = NCI Yeast Anticancer Drug Screen. Data for the mgt1 strain (AID 153); details: S. cerevisiae mgt1 mutant growth inhibition, hits give high values
# Outline: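 mgt1 yeast grown with test compound; read-out is growth inhibition versus vehicle-treated cultures.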
# [5] = NCI Yeast Anticancer Drug Screen. Data for the rad50 strain (AID 155);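 further: 0% = growth of vehicle-only cultures of the same strain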; details: S. cerevisiae rad50 strain growth inhibition, hits give high values
# Outline: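 Growth of the mutant yeast was measured after compound exposure and referenced to vehicle-treated cultures.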
# [6] = NCI Yeast Anticancer Drug Screen. Data for the mec2-1 strain (AID 157); details: S. cerevisiae mec2-1 strain, hits give high values
# Outline: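 Yeast mec2-1 mutant treated with compound. Readout: growth inhibition vs vehicle controls.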
# [7] = NCI Yeast Anticancer Drug Screen. Data for the rad14 strain (AID 159);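 further: 0% = growth of vehicle-treated control cultures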; details: S. cerevisiae rad14 strain growth inhibition, hits give high values
# Outline: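 Here, inhibition of yeast growth was measured after compound exposure, using a strain with a genetic defect in DNA damage repair and vehicle-treated cultures as the reference.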
# [8] = NCI Yeast Anticancer Drug Screen. Data for the sgs1 mgt1 strain (AID 161);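 further: 0% = growth of cultures given vehicle only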; details: S. cerevisiae sgs1 mgt1 strain, hits give high values
# Outline: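 Read-out: growth inhibition vs vehicle controls. Cells: mutant yeast strain deficient in DNA damage repair.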
# [9] = NCI Yeast Anticancer Drug Screen. Data for the CLN2oe strain (AID 163);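 further: 0% = growth of vehicle-only control cultures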; details: S. cerevisiae CLN2oe strain, hits give high values
# Outline: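 Read-out: yeast growth inhibition, expressed relative to vehicle-only controls. The strain bears an engineered cell-cycle alteration.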
# [10] = NCI Yeast Anticancer Drug Screen. Data for the cln2 rad14 strain (AID 165);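 further: 0% = growth equal to vehicle treated cultures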; details: S. cerevisiae cln2 rad14 strain, hits give high values
# Outline: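 cln2 rad14 yeast strain; compound exposure; growth inhibition read vs vehicle controls.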
# [11] = NCI Yeast Anticancer Drug Screen. Data for the bub3 strain (AID 167); details: S. cerevisiae bub3 mutant strain, hits give high values
# Outline: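 Whole-cell yeast assay. The mutant strain was incubated with compounds, and growth inhibition was determined by comparison with vehicle-treated cells.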
# [12] = NCI Yeast Anticancer Drug Screen. Data for the wt2 strain (AID 169);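 further: 0% = growth of vehicle-treated yeast cultures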; details: S. cerevisiae wt2 strain growth inhibition, hits give high values
# Outline: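 Read-out: growth inhibition versus vehicle-treated control cultures after compound exposure of the yeast strain.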
# [13] = NCI Yeast Anticancer Drug Screen. Data for the mlh1 strain (AID 171);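 further: 0% = growth of vehicle-treated control cultures of the same strain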; details: S. cerevisiae mlh1 strain growth inhibition, hits give high values
# Outline: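 Read-out: growth inhibition versus vehicle controls. Strain: engineered yeast with a defined DNA repair or cell cycle defect, compound-treated.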
# [14] = NCI Yeast Anticancer Drug Screen. Data for the sgs1 strain (AID 173);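 further: 0% = growth of vehicle-only control cultures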; details: S. cerevisiae sgs1 mutant, hits give high values
# Outline: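 Read-out: yeast growth inhibition relative to vehicle controls, following compound exposure of a strain with a defined DNA repair/cell cycle alteration.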
# [15] = NCI Yeast Anticancer Drug Screen. Data for the mlh1 rad18 strain (AID 175); details: S. cerevisiae mlh1 rad18 strain growth inhibition, hits give high values
# Outline: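 Yeast w/ defined DNA-repair lesions; compound exposure; growth vs vehicle controls → % inhibition.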
# [16] = NCI Yeast Anticancer Drug Screen. Data for the rad18 strain (AID 177); details: S. cerevisiae rad18 mutant growth inhibition, hits give high values
# Outline: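 Readout: growth inhibition vs vehicle controls. Cells: genetically altered yeast strain, DNA repair defect.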
# [17] = at 5.0 µM (retest, dose inferred, filed as 0.5)
# [18] = at 50.0 µM (retest, dose inferred, filed as 5.0)
smiles,measurement,setting,value
O=C(Cc1ccccc1)NNc1nc(NNC(=O)c2ccncc2)nc(Nc2ccc(Cl)cc2)n1,growth inhibition,[1]; at 1.2 µM,16%
same,growth inhibition,[1]; at 3.7 µM,6%
same,growth inhibition,[1]; at 11.0 µM,16%
same,growth inhibition,[1]; at 33.0 µM,14%
same,growth inhibition,[1]; at 100.0 µM,17%
same,growth inhibition,[2]; at 1.2 µM,-52%
same,growth inhibition,[2]; at 3.7 µM,-3%
same,growth inhibition,[2]; at 11.0 µM,0%
same,growth inhibition,[2]; at 33.0 µM,-1%
same,growth inhibition,[2]; at 100.0 µM,-1%
same,growth inhibition,[3]; at 1.2 µM,1%
same,growth inhibition,[3]; at 3.7 µM,8%
same,growth inhibition,[3]; at 11.0 µM,6%
same,growth inhibition,[3]; at 33.0 µM,3%
same,growth inhibition,[3]; at 100.0 µM,4%
same,growth inhibition,[4]; at 1.2 µM,1%
same,growth inhibition,[4]; at 3.7 µM,3%
same,growth inhibition,[4]; at 11.0 µM,5%
same,growth inhibition,[4]; at 33.0 µM,3%
same,growth inhibition,[4]; at 100.0 µM,-1%
same,growth inhibition,[5]; at 1.2 µM,-1%
same,growth inhibition,[5]; at 3.7 µM,0%
same,growth inhibition,[5]; [17],3%
same,growth inhibition,[5]; at 11.0 µM,0%
same,growth inhibition,[5]; at 33.0 µM,-1%
same,growth inhibition,[5]; [18],38%
same,growth inhibition,[5]; at 50.0 µM,39.2%
same,growth inhibition,[5]; at 100.0 µM,1%
same,growth inhibition,[6]; at 1.2 µM,-3%
same,growth inhibition,[6]; at 3.7 µM,-5%
same,growth inhibition,[6]; [17],6%
same,growth inhibition,[6]; at 11.0 µM,-1%
same,growth inhibition,[6]; at 33.0 µM,4%
same,growth inhibition,[6]; [18],22%
same,growth inhibition,[6]; at 50.0 µM,48.2%
same,growth inhibition,[6]; at 100.0 µM,-3%
same,growth inhibition,[7]; at 1.2 µM,0%
same,growth inhibition,[7]; at 3.7 µM,4%
same,growth inhibition,[7]; at 11.0 µM,3%
same,growth inhibition,[7]; at 33.0 µM,0%
same,growth inhibition,[7]; at 100.0 µM,2%
same,growth inhibition,[8]; [17],1%
same,growth inhibition,[8]; [18],12%
same,growth inhibition,[8]; at 50.0 µM,55.3%
same,growth inhibition,[9]; at 1.2 µM,-14%
same,growth inhibition,[9]; at 3.7 µM,-9%
same,growth inhibition,[9]; at 11.0 µM,-13%
same,growth inhibition,[9]; at 33.0 µM,-20%
same,growth inhibition,[9]; at 100.0 µM,-24%
same,growth inhibition,[10]; [17],-21%
same,growth inhibition,[10]; [18],45%
same,growth inhibition,[10]; at 50.0 µM,10.1%
same,growth inhibition,[11]; at 1.2 µM,-3%
same,growth inhibition,[11]; at 3.7 µM,-5%
same,growth inhibition,[11]; [17],-7%
same,growth inhibition,[11]; at 11.0 µM,-4%
same,growth inhibition,[11]; at 33.0 µM,-6%
same,growth inhibition,[11]; [18],98% (active)
same,growth inhibition,[11]; at 50.0 µM,31.8%
same,growth inhibition,[11]; at 100.0 µM,-7%
same,growth inhibition,[12]; at 1.2 µM,-4%
same,growth inhibition,[12]; at 3.7 µM,2%
same,growth inhibition,[12]; at 11.0 µM,4%
same,growth inhibition,[12]; at 33.0 µM,-1%
same,growth inhibition,[12]; at 100.0 µM,-2%
same,growth inhibition,[13]; at 1.2 µM,-2%
same,growth inhibition,[13]; at 3.7 µM,-1%
same,growth inhibition,[13]; at 11.0 µM,0%
same,growth inhibition,[13]; at 33.0 µM,-2%
same,growth inhibition,[13]; at 100.0 µM,-3%
same,growth inhibition,[14]; at 1.2 µM,3%
same,growth inhibition,[14]; at 3.7 µM,7%
same,growth inhibition,[14]; at 11.0 µM,7%
same,growth inhibition,[14]; at 33.0 µM,6%
same,growth inhibition,[14]; at 100.0 µM,4%
same,growth inhibition,[15]; [17],13%
same,growth inhibition,[15]; [18],14%
same,growth inhibition,[15]; at 50.0 µM,59.9%
same,growth inhibition,[16]; at 1.2 µM,9%
same,growth inhibition,[16]; at 3.7 µM,10%
same,growth inhibition,[16]; at 11.0 µM,19%
same,growth inhibition,[16]; at 33.0 µM,19%
same,growth inhibition,[16]; at 100.0 µM,15%
COc1cc2oc3ccccc3c(=O)c2cc1CSc1ccccc1N,growth inhibition,[1]; at 1.2 µM,-1%
same,growth inhibition,[1]; at 3.7 µM,1%
same,growth inhibition,[1]; at 11.0 µM,1%
same,growth inhibition,[1]; at 33.0 µM,8%
same,growth inhibition,[1]; at 100.0 µM,8%
same,growth inhibition,[2]; at 1.2 µM,-1%
same,growth inhibition,[2]; at 3.7 µM,-1%
same,growth inhibition,[2]; at 11.0 µM,-1%
same,growth inhibition,[2]; at 33.0 µM,-2%
same,growth inhibition,[2]; at 100.0 µM,0%
same,growth inhibition,[3]; at 1.2 µM,-5%
same,growth inhibition,[3]; at 3.7 µM,1%
same,growth inhibition,[3]; at 11.0 µM,4%
same,growth inhibition,[3]; at 33.0 µM,14%
same,growth inhibition,[3]; at 100.0 µM,16%
same,growth inhibition,[4]; at 1.2 µM,1%
same,growth inhibition,[4]; at 3.7 µM,0%
same,growth inhibition,[4]; at 11.0 µM,-2%
same,growth inhibition,[4]; at 33.0 µM,-2%
same,growth inhibition,[4]; at 100.0 µM,6%
same,growth inhibition,[5]; at 1.2 µM,0%
same,growth inhibition,[5]; at 3.7 µM,0%
same,growth inhibition,[5]; [17],9%
same,growth inhibition,[5]; at 11.0 µM,1%
same,growth inhibition,[5]; at 33.0 µM,6%
same,growth inhibition,[5]; [18],26%
same,growth inhibition,[5]; at 50.0 µM,44.9%
same,growth inhibition,[5]; at 100.0 µM,7%
same,growth inhibition,[6]; at 1.2 µM,-2%
same,growth inhibition,[6]; at 3.7 µM,-1%
same,growth inhibition,[6]; [17],8%
same,growth inhibition,[6]; at 11.0 µM,-1%
same,growth inhibition,[6]; at 33.0 µM,2%
same,growth inhibition,[6]; [18],8%
same,growth inhibition,[6]; at 50.0 µM,-19.2%
same,growth inhibition,[6]; at 100.0 µM,15%
same,growth inhibition,[7]; at 1.2 µM,0%
same,growth inhibition,[7]; at 3.7 µM,-6%
same,growth inhibition,[7]; at 11.0 µM,-5%
same,growth inhibition,[7]; at 33.0 µM,-18%
same,growth inhibition,[7]; at 100.0 µM,-16%
same,growth inhibition,[8]; [17],3%
same,growth inhibition,[8]; [18],48%
same,growth inhibition,[8]; at 50.0 µM,39.8%
same,growth inhibition,[9]; at 1.2 µM,-4%
same,growth inhibition,[9]; at 3.7 µM,3%
same,growth inhibition,[9]; at 11.0 µM,-1%
same,growth inhibition,[9]; at 33.0 µM,2%
same,growth inhibition,[9]; at 100.0 µM,3%
same,growth inhibition,[10]; [17],2%
same,growth inhibition,[10]; [18],34%
same,growth inhibition,[10]; at 50.0 µM,27.5%
same,growth inhibition,[11]; at 1.2 µM,-1%
same,growth inhibition,[11]; at 3.7 µM,2%
same,growth inhibition,[11]; [17],4%
same,growth inhibition,[11]; at 11.0 µM,35%
same,growth inhibition,[11]; at 33.0 µM,54%
same,growth inhibition,[11]; [18],71% (active)
same,growth inhibition,[11]; at 50.0 µM,72.4% (active)
same,growth inhibition,[11]; at 100.0 µM,74% (active)
same,growth inhibition,[12]; at 1.2 µM,-1%
same,growth inhibition,[12]; at 3.7 µM,-2%
same,growth inhibition,[12]; at 11.0 µM,-2%
same,growth inhibition,[12]; at 33.0 µM,3%
same,growth inhibition,[12]; at 100.0 µM,7%
same,growth inhibition,[13]; at 1.2 µM,-5%
same,growth inhibition,[13]; at 3.7 µM,0%
same,growth inhibition,[13]; at 11.0 µM,-1%
same,growth inhibition,[13]; at 33.0 µM,2%
same,growth inhibition,[13]; at 100.0 µM,-7%
same,growth inhibition,[14]; at 1.2 µM,1%
same,growth inhibition,[14]; at 3.7 µM,1%
same,growth inhibition,[14]; at 11.0 µM,5%
same,growth inhibition,[14]; at 33.0 µM,15%
same,growth inhibition,[14]; at 100.0 µM,20%
same,growth inhibition,[15]; [17],15%
same,growth inhibition,[15]; [18],31%
same,growth inhibition,[15]; at 50.0 µM,39.9%
same,growth inhibition,[16]; at 1.2 µM,-14%
same,growth inhibition,[16]; at 3.7 µM,-7%
same,growth inhibition,[16]; at 11.0 µM,-12%
same,growth inhibition,[16]; at 33.0 µM,8%
same,growth inhibition,[16]; at 100.0 µM,3%
